The list is not random: actives were taken first. Their share in the collection is about 7.5%.
ELG1 genotox – qHTS screen for small molecules that induce genotoxicity in human embryonic kidney (HEK293T) cells expressing luciferase-tagged ELG1; Potency, µM (highest dose often 46 µM), most hits filed as activators; AID 504466, 2011; HEK293T ELG1-luciferase reporter, luminescence, 16 h; 330,000 compounds, 1.3% hits; also: nearly all actives have a fitted effect of over 60% in size
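16 hr compound incubation (37 °C, 5% CO2) of HEK293T cells carrying luciferase-tagged ELG1; luciferase then measured by ONE-Glo luminescence after 30 min at RT.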
NPC1 prom act – qHTS Assay for NPC1 Promoter Activators. Huh7 NPC1 promoter luciferase reporter, 24 h. Potency, µM (doses to about 9.22 µM), actives largely listed as activators. 320,000 compounds, 2.4% hits; also: nearly all actives have a fitted effect of over 60% in size
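Huh7 cells stably carrying NPC1 promoter–luciferase, plated in Opti-MEM with 10% FBS for 2 h, were exposed to compound in DMSO for 24 h at 37 °C; luciferase reagent was added for 10 min and luminescence read.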
SMN2 splice up – qHTS Assay for Enhancers of SMN2 Splice Variant Expression; HEK293 SMN2-luciferase splicing reporter, luminescence, 30-36 h; Potency, µM (doses to about 46.1 µM), actives largely listed as activators; 210,000 compounds, 2.8% hits; AID 1458, 2008; also: nearly all actives have a fitted effect of over 55% in size
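HEK293 cells carry an SMN2 […]–luciferase reporter in which exon 7 inclusion puts luciferase in frame. Cells were plated 10-12 h before compound addition, then incubated 30-36 h at 37C. ONE-Glo luminescence was read; sodium butyrate at 4.5 mM final served as control.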
FLuc modulator – qHTS profiling assay for firefly luciferase inhibitor/activator using purifed enzyme and Km concentrations of substrates (counterscreen for miR-21 project). Luciferin 4-monooxygenase (Photinus pyralis), P08659. AID 588342, 2011. Potency, µM (titrated, usually from 57.5 µM), hits mostly inhibitors. 360,000 compounds, 6.9% hits. purified FLuc, Km substrates, luminescence inhibition; also: nearly all actives have a fitted effect of over 55% in size
Target sequence (P08659 whole entry, looked up): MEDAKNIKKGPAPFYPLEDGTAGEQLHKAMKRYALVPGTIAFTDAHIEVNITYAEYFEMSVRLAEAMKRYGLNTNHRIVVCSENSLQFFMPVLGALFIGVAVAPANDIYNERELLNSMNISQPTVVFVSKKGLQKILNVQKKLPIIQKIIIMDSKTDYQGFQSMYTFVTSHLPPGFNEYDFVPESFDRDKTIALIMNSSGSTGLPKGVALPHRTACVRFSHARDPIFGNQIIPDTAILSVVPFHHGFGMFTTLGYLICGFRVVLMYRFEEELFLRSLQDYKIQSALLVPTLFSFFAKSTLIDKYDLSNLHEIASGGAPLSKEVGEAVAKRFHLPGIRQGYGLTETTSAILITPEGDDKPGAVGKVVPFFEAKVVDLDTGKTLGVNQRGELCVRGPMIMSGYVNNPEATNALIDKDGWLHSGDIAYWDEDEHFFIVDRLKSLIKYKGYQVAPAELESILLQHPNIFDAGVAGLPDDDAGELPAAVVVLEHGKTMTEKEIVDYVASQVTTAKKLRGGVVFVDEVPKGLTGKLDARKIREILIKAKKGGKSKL
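Purified P. pyralis luciferase (10nM final) with 10uM D-luciferin and 10uM ATP (Km levels) in 50mM Tris acetate pH 7.5, 10mM Mg acetate, 0.01% Tween-20, 0.05% BSA; qHTS 6-point titration, ~60 µM downward; luminescence read.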
Luc counter – Counterscreen for Luciferase (Kinase-Glo TM) Inhibition; Luciferin 4-monooxygenase (Photuris pensylvanica), Q27757; Kinase-Glo luciferase, ATP luminescence, 8 min; Potency, µM (highest dose often 38.3 µM), hits mostly inhibitors; 200,000 compounds, 0.28% hits; AID 1379, 2008; also: nearly all actives have a fitted effect of over 60% in size
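Kinase-Glo luciferase light output from ATP and luciferin was measured with 10 uM ATP, within the enzyme's linear range. Buffer: 50 mM imidazole pH 7.2, 50 mM KCl, 7 mM MgCl2, 0.01% Tween 20, 0.05% BSA; luminescence read after 8 min at ambient temperature.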
Rab9 promoter act – qHTS Assay for Rab9 Promoter Activators; Huh7 Rab9 promoter-luciferase reporter, luminescence, 24 h; Potency, µM (doses to about 9.22 µM), usual class: activators; 320,000 compounds, 2.8% hits; AID 485297, 2010; also: nearly all actives have a fitted effect of over 60% in size
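Huh7 cells stably carrying a Rab9 promoter-luciferase reporter, 1500 cells per well in OP-MEM I with 10% FBS, treated with compound 24 hours at 37C. Luciferase activity read by luminescence after 10 minutes with Amplite reagent.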
Hits are given with their value; . = inactive; ? = inconclusive; / = no result given; ! = repeats disagree; [ ] = another dose, or the depositor's remark. Calls follow the shape of the dose curve; as a rule, active = well fitted curve in the direction sought with a large enough effect; inconclusive = small, poorly fitted or top-dose-only effect, or another doubt; inactive = no such curve, though single readings can be large; an effect the other way counts as inactive or inconclusive.

SMILES	ELG1 genotox	NPC1 prom act	SMN2 splice up	FLuc modulator	Luc counter	Rab9 promoter act
O=C(NC1CCCCC1)N1CCc2ccccc21	15µM	?	13µM	19µM	.	?
Cc1nc(C)c(C(=O)N2CCCC(C(=O)c3cc(F)ccc3F)C2)s1 (stereo unspecified)	.	.	/	.	/	.
Cc1[nH]c2ccc(C(=O)N3CCN(Cc4ccccc4)CC3)cc2c1C	.	.	/	6µM	/	.
Cc1ccc(OC(F)F)c(NC(=O)Nc2ccc3c(c2)OCO3)c1	.	.	/	?	/	.
COc1ccc(N=NC2=C(O)CC(C)(C)CC2=O)cc1	?	3.5µM	?	13µM	.	.
COc1ccc(CCNC(=O)CSc2nc3scc(-c4ccccc4)c3c(=O)[nH]2)cc1	.	/	/	/	/	/
NC1=NC(c2cccc(Cl)c2)n2c(nc3ccccc32)N1 (stereo unspecified)	/	/	.	.	/	/
O=C(N/N=C\c1cccc(Cl)c1)c1ccc(Cn2cccn2)o1	.	.	.	12µM	.	.
O=C(N/N=C/c1cccc([N+](=O)[O-])c1)c1cc(-c2ccccc2)nc2ccccc12	.	.	.[1.84 µM]	.	.	.
COc1ccc(NC(=O)CSCc2cc(=O)c3cc(C)ccc3[nH]2)cc1	/	/	/	.	/	/
O=C(Nc1ccnn1C1CCN(C2CCOCC2)CC1)c1cccc(F)c1	.	.	/	.	/	.
Cc1ccc(-c2cc(C(=O)NCCCN3CCCC3)c3ccccc3n2)cc1C	?	.	/	?	/	.
CCC(=O)NC(=S)Nc1cccc(NC(=O)c2ccccc2C)c1	.	.	.	?	.	.
CCCCn1c(N)c(N(CCC(C)C)C(=O)C2CC(=O)N(CCc3ccc(OC)c(OC)c3)C2)c(=O)[nH]c1=O (stereo unspecified)	.	.	/	.	/	.
CN(C)S(=O)(=O)c1ccc(Cl)c(C(=O)NNC(=O)c2ccc3c(c2)OCO3)c1	.	.	/	?	/	.
O=C(CCc1nnc(CCc2c[nH]c3ccccc23)o1)NC1CCC1	?	?	/	21µM	/	3.5µM
CCOC(=O)N/N=C/c1ccccc1F	.	2.5µM	?	?	.	2.8µM
CCOC(=O)c1cnc(Nc2nc3ccccc3o2)nc1C	/	?	.	0.379µM	2µM	?
Cc1cc(C(=O)CSc2ccc(F)cc2)cc(C)c1O	?	.	/	19µM	/	.
Fc1ccc(Cc2nnc(-c3cccs3)o2)cc1	.	.	?	?	.	?
CCn1c(COc2ccccc2C)nc2ccccc21	?	.	?	11µM	.	.
CC1CCc2c(sc3ncnc(SCC(=O)c4ccccc4)c23)C1 (stereo unspecified)	.	.	?	.	.	.
CC1=NN(C(N)=S)C(=O)C1N=Nc1ccc(Cl)cc1 (stereo unspecified)	7.3µM	4µM	/	3.4µM	/	4µM
COc1ccc(OC)c(C2CC(=O)Nc3ccc4ccccc4c32)c1 (stereo unspecified)	/	/	.	.	/	/
Cc1ccnc(NC(=O)Nc2cccc(F)c2)c1	0.92µM	1.6µM	3.5µM	0.95µM	.	1µM
SMILES	ELG1 genotox	NPC1 prom act	SMN2 splice up	FLuc modulator	Luc counter	Rab9 promoter act
COc1cccc(-c2noc(-c3cc4ccccc4oc3=O)n2)c1OC	/	/	/	2.7µM	/	/
CN(Cc1ccccc1F)C(=O)COc1ccc(C(=O)c2ccccc2)cc1	.	.	/	.	/	.
CCOC(=O)C1CCN(C(=O)CC(C)c2ccccc2)CC1 (stereo unspecified)	/	/	.	.	.	/
CCOc1ccc(NC(=O)Cc2cccc3ccccc23)c([N+](=O)[O-])c1	.	.	.	.	.	.
O=C(NCc1ccccc1Cl)C1CCCN1C(=O)Nc1ccccc1 (stereo unspecified)	.	.	/	.	/	.
O=C(NCc1ccccc1)c1ccc2c(c1)nc1n2CCOC1	/	/	/	.	/	/
N#Cc1c(-n2ncnc2-c2cccc(Cl)c2)sc2c1CCCCC2	/	/	.	1.5µM	/	/
COCCn1c(C)cc(C(=O)COC(=O)CNC(=O)c2ccccc2)c1C	.	.	.	?	.	.
N#Cc1cc2cc3c(cc2nc1SCC(=O)N1CCOCC1)OCO3	3.66µM	1.26µM	/	/	/	1.58µM
Nc1[nH]n(-c2ccccc2)c(=O)c1N=Nc1ccc2c(c1)OCCO2	?	2µM	2.24µM	0.601µM	.	0.501µM
Cc1ccccc1CNC(=O)c1ccc(CSc2nc3cccnc3n2Cc2ccccc2)cc1	/	/	/	.	/	/
CCc1ccc(-c2nc(CN3CCCC(C(=O)N4CCN(c5cc(Cl)ccc5C)CC4)C3)c(C)o2)cc1 (stereo unspecified)	/	/	.	.	/	/
C/C(=N/NS(=O)(=O)c1ccc(C)cc1)c1cccc(NC(=O)c2cccc(Cl)c2)c1	.	.	.	17µM	.	.
CC(=O)N1CCN(C(=O)COC(=O)COc2ccc(C#N)cc2)CC1	.	.	/	.	/	.
O=C(O)c1ccc(Nc2nc(-c3ccccc3)nc3ccccc23)cc1	.	.	/	21.3µM	/	.
O=C(Nc1ccc(-c2nc3cc(Cl)ccc3o2)cc1)c1cc2ccccc2o1	/	/	.	.	/	/
O=C(/C=C/c1cn(-c2ccccc2)nc1-c1cccs1)NCCN1CCOCC1	.	.	/	19µM	/	.
O=C(c1ccc(-c2ccccc2)cc1)C1CCCN(Cc2ccncc2)C1 (stereo unspecified)	?	4µM	/	7.6µM	.	1.3µM
COc1ccc(-c2noc(-c3nnn(-c4cc(C)ccc4C)c3N)n2)cc1	/	/	/	.	/	/
CC(C)(C)c1ccc(/C=N/N2C(=O)CSC2=S)cc1	.	.	/	17µM	/	.
O=C(c1cc2cc(Br)ccc2[nH]1)N1CCc2ccccc21	.	5µM	/	.	/	.
Cn1cccc1C(=O)OCc1ccc(C(C)(C)C)cc1	?	.	/	11µM	/	?
Nc1ccccc1-c1nc2ccccc2[nH]c1=O	.	?	/	24µM	/	?
CCOc1ccc(C(=O)Nc2cccc(-c3ccc(N4CCOCC4)nn3)c2)cc1OCC	.	?	/	1.2µM	/	4µM
CCCOC(=O)c1ccc(NC(=O)c2ccccc2[N+](=O)[O-])cc1	.	.	/	?	.	?
O=C(N/N=C/c1ccco1)c1cc(-c2cccc3ccccc23)n[nH]1	.	.	.	17µM	.	.
NS(=O)(=O)c1cccc(NC(=O)c2cc(=O)c3ccccc3o2)c1	.	.	/	.	/	.
COc1ccc(CNC(=O)CSc2nc(-c3ccccc3)cc(-c3cccs3)c2C#N)cc1	?	.	.	.	.	.
CCCNc1ccc(C(=O)OCC)cc1[N+](=O)[O-]	?	?	.	26.9µM	.	?

Source: PubChem (National Center for Advancing Translational Sciences (NCATS))
